Bioassay records: PubChem, Broad Institute
Compounds with a hit are over-represented: about 0.64% of the library has one in this group of screens.
AI-2 QS modul = Vibrio harveyi AI-2 quorum sensing modulators, primary screen, JMH597 strain, luminescence/OD600 ratio; Vibrio harveyi JMH597 AI-2 luminescence/OD600 ratio, 9 h; stronger effect = lower value; strain lacks LuxN and CqsS sensors; 0 = neutral-control median; hit rate 0.4% among 300,000; AID 2094, 2009; activity change, % at 7.5 µM; in the data active means activity change below about -75%, passing the limit was not always enough; inconclusive means no clear call, values can overlap the other calls;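 further: luminescence divided by OD600 gain over 9 h not by final OD600 alone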
PDI turbidity = inhibitors of human PDI, primary screen, biochemical, turbidity, single point, plate reader; Protein disulfide-isomerase (Homo sapiens), P07237; PDI insulin aggregation turbidity, A650, 90 min; inhibition, % at 10 µM; hit rate 0.052% among 350,000;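 active means mean inhibition across replicates of 30% or more, whatever share of single replicates reach that level; inconclusive means mean inhibition below 30% while every single replicate reaches 30%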
Target sequence (P07237 whole entry, looked up): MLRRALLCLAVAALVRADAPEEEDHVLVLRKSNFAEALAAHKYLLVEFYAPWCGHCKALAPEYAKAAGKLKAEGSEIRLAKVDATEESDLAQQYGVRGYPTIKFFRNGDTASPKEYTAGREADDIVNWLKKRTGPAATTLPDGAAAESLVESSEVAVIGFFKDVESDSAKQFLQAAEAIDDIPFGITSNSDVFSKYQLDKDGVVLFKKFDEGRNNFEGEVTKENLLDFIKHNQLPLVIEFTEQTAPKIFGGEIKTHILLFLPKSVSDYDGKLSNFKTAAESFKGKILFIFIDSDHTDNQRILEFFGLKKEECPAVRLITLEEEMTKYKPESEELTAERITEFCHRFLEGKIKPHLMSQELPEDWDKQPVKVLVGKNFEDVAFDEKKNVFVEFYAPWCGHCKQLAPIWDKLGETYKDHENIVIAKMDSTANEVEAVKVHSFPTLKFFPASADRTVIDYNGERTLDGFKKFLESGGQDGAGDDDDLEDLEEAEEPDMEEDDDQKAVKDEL
PvdQ acylase = P. aeruginosa PvdQ acylase inhibitors, primary screen, biochemical, fluorescence, plate reader and imaging, single point | PvdQ acylase [Pseudomonas aeruginosa LESB58] | inhibition, % at 10 µM | purified PvdQ acylase | AID 488965, 2010 | hit rate 0.063% among 340,000; in the data active means inhibition above about 30%, passing the limit was not always enough; inconclusive means no clear call, values can overlap the other calls;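 further: 0% = vehicle neutral wells and 100% = reference inhibitor wells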
Vif inh = HIV Vif self-association inhibitors, primary screen, imaging, HEK293T, single point; HEK293T cells, Vif self-association by quenched fluorescence, 24 h; inhibition, % at 7.49 µM; hit rate 0.35% among 340,000; AID 602346, 2012; in the data active means inhibition above about 50%, passing the limit was not always enough; inconclusive means no clear call, values can overlap the other calls; inactive means below about 31%
ERp5 inh = inhibitors of ERp5-driven insulin aggregation, primary screen, biochemical, turbidity, absorbance 650 nm, single point. hit rate 0.05% among 350,000. inhibition, % at 9.99 µM. AID 651711, 2012. 90 min;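 active means mean replicate inhibition above about 25%, with every replicate also reaching it, limit read from the data, passing the limit was not always enough; inconclusive means only one of those two criteria met; inactive means neither criterion met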
JMH597 growth = Vibrio harveyi growth inhibition, confirmation, counter-screen for AI-2 quorum sensing project, JMH597 strain, OD600 absorbance; AID 2726, 2010; 9 h; lacks LuxN and CqsS sensors; hit rate 1% among 750; growth inhibition, % at 7.5 µM; shares compounds with AI-2 QS modul;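 active means every replicate shows growth inhibition above 50%; inconclusive means at least half, but not all, replicates pass that cutoff; inactive means fewer than half of replicates pass it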
BB721 const-QS lum = luminescence inhibition in constitutive-on V. harveyi, confirmation, counter-screen for LuxS inhibitor project, strain BB721, luminescence readout | shares compounds with AI-2 QS modul | Vibrio harveyi BB721 luminescence, 9 h | inhibition, % at 7.5 µM | hit rate 95% among 750 | AID 2727, 2010;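 active means inhibition above about 80% in every replicate, not just on average, limit read from the data; inconclusive means at least half of replicates past the limit, but not all; inactive means fewer than half of replicates past the limit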
BB721 growth rt = growth inhibition of V. harveyi BB721, confirmation, cytotoxicity control for AI-2 quorum sensing inhibitors, strain BB721, absorbance OD600; shares compounds with AI-2 QS modul; Vibrio harveyi BB721 growth, 9 h; growth inhibition, % at 7.5 µM; hit rate 3% among 750; AID 2728, 2010;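 active means every replicate shows growth inhibition above 50%; inconclusive means at least half but not all replicates above 50% inhibition; inactive means under half of replicates above 50% inhibition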
AI-2 QS JMH597 = Vibrio harveyi AI-2 signaling luminescence modulation – JMH597 strain, confirmation | AID 2736, 2010 | Vibrio harveyi JMH597 AI-2 quorum sensing luminescence, 9 h; luxN and CqsS knockout, AI-2 only | hit rate 97% among 750 | inhibition, % at 7.5 µM | shares compounds with AI-2 QS modul;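 active means every replicate shows more than 75% inhibition of signal versus neutral control wells; inconclusive means half to three quarters of replicates exceed 75% inhibition; inactive means fewer than half of replicates exceed 75% inhibition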
* = called active by the depositor.

COc1cccc(NC(=O)CN2C(=O)NC(C)(c3ccc(C)cc3)C2=O)c1 (stereo not given) was read as AI-2 QS modul -90.0*, PDI turbidity -3.3, PvdQ acylase 4.5, Vif inh -9.2, ERp5 inh -0.6, JMH597 growth 21.0, BB721 const-QS lum 92.0*, BB721 growth rt 25.1 and AI-2 QS JMH597 95.4*.
For O=C(COc1ncnc2ccccc12)Nc1ccccc1[N+](=O)[O-] the results were AI-2 QS modul 26.7, PDI turbidity -4.8, PvdQ acylase -12.0, Vif inh -1.7 and ERp5 inh 1.0.
Screening Cc1ccccc1-c1nnc(SCc2ccccc2F)o1 returned AI-2 QS modul -81.2*, PDI turbidity 7.6, PvdQ acylase -15.4, Vif inh 0.4, JMH597 growth 35.6, BB721 const-QS lum 95.0*, BB721 growth rt 17.4 and AI-2 QS JMH597 95.9*.
CCNC(=O)[C@@H]1[C@@H](CO)[C@@H]2Cn3c(ccc(C4=CCCC4)c3=O)[C@@H]2N1C(=O)CC1CC1 was read as ERp5 inh 0.9.
Screening O=C(C[C@@H]1C=C[C@H](NC(=O)C2CC2)[C@@H](CO)O1)NCCCN1CCOCC1 returned ERp5 inh 0.9.
Cc1cc2c(cc1C)CSC(c1ccccc1O)SC2 was read as AI-2 QS modul -0.5, PDI turbidity -2.7, PvdQ acylase -11.3 and Vif inh -15.9.
Screening COc1cccc(NC(=O)Cc2ccc3ccccc3c2)c1 returned AI-2 QS modul -84.3*, PDI turbidity -0.2, PvdQ acylase 8.5, Vif inh -0.5, ERp5 inh -3.7, JMH597 growth 22.0, BB721 const-QS lum 88.8*, BB721 growth rt 14.1 and AI-2 QS JMH597 92.2*.
`CC1(c2ccc(Cl)cc2)NC(=O)N(CC(=O)Nc2ccc(F)cc2)C1=O` (stereo not given) gave AI-2 QS modul -77.8*, PDI turbidity -5.3, PvdQ acylase -0.2, Vif inh 2.9, ERp5 inh 6.6, JMH597 growth -11.5, BB721 const-QS lum 85.5*, BB721 growth rt -14.7 and AI-2 QS JMH597 89.4*.
For COc1cccc(CSc2nnc(-c3ccc(F)cc3)o2)c1 the results were AI-2 QS modul -91.2*, PDI turbidity -3.5, PvdQ acylase -3.2, Vif inh 2.9, JMH597 growth 30.5, BB721 const-QS lum 96.3*, BB721 growth rt 4.9 and AI-2 QS JMH597 97.5*.
`COC(=S)Nc1cccc(C(F)(F)F)c1` gave AI-2 QS modul 12.5, PDI turbidity -1.1, PvdQ acylase -10.4, Vif inh 3.3 and ERp5 inh 2.4.
Screening O=C(C[C@@H]1C[C@@H]2c3cc(NC(=O)CC4CC4)ccc3O[C@@H]2[C@H](CO)O1)NCc1ccc2c(c1)OCO2 returned ERp5 inh 0.9.
For CCc1nnc(NC(=O)CSc2nnc(COc3cccc(C)c3)o2)s1 the results were AI-2 QS modul -90.5*, PDI turbidity 0.2, PvdQ acylase -19.2, Vif inh -2.3, JMH597 growth 13.2, BB721 const-QS lum 96.2*, BB721 growth rt -12.5 and AI-2 QS JMH597 98.0*.
O=S1(=O)CCOC[C@H](c2ccccc2)N1Cc1ccccc1 was read as AI-2 QS modul -7.1, PDI turbidity 7.4, PvdQ acylase 1.7, Vif inh 3.5 and ERp5 inh 4.5.
CC1(c2ccc(OC(F)F)cc2)NC(=O)N(CC(=O)Nc2ccc3[nH]c(=O)[nH]c3c2)C1=O (stereo not given) was read as AI-2 QS modul 15.6, PDI turbidity -2.2, PvdQ acylase 3.5, Vif inh -6.6 and ERp5 inh -2.0.
For C[C@@H]1CN([C@H](C)CO)C(=O)c2cc(-c3ccc(C#N)cc3)cnc2O[C@H]1CN(C)C(=O)CN(C)C the results were ERp5 inh 5.6.
For O=C(O)c1ccc(N/N=C/c2ccc3c(c2)OCO3)cc1 the results were AI-2 QS modul -84.7*, PDI turbidity -2.7, PvdQ acylase -13.2, Vif inh -3.3, ERp5 inh 1.9, JMH597 growth 9.5, BB721 const-QS lum 97.9*, BB721 growth rt 38.8 and AI-2 QS JMH597 97.6*.
CC(=O)Nc1ccc(C(=O)OCc2ccc(F)cc2)cc1 was read as AI-2 QS modul -83.2*, PDI turbidity -0.7, PvdQ acylase 2.4, Vif inh -4.8, ERp5 inh 1.3, JMH597 growth 10.9, BB721 const-QS lum 93.1*, BB721 growth rt 31.0 and AI-2 QS JMH597 92.3*.
O=C(CNC(=O)c1ccncc1)N/N=C/c1ccc(Br)cc1 was read as AI-2 QS modul inconclusive, PDI turbidity 2.1, PvdQ acylase -13.5, Vif inh -3.9, ERp5 inh -7.4, JMH597 growth 3.4, BB721 const-QS lum 94.7*, BB721 growth rt 10.5 and AI-2 QS JMH597 94.5*.
Screening O=C(CN1C(=O)NC2(CCc3ccccc32)C1=O)Nc1ccc(N2CCOCC2)cc1 (stereo not given) returned AI-2 QS modul -89.0*, PDI turbidity -1.6, PvdQ acylase 9.3, Vif inh -3.9, JMH597 growth 6.9, BB721 const-QS lum 88.1*, BB721 growth rt 8.7 and AI-2 QS JMH597 93.1*.
Screening O=C(Nc1ccn(Cc2ccccc2)n1)c1ccc2c(c1)OCO2 returned AI-2 QS modul 20.2, PDI turbidity -6.9, PvdQ acylase -2.2, Vif inh 1.7 and ERp5 inh 0.0.
Screening Fc1ccccc1CSc1nnc(-c2ccccc2)o1 returned AI-2 QS modul -93.4*, PDI turbidity -7.1, PvdQ acylase 9.0, Vif inh 7.5, JMH597 growth 11.5, BB721 const-QS lum 97.8*, BB721 growth rt -4.7 and AI-2 QS JMH597 98.2*.
For c1ccc(-n2c(-c3cccs3)nc3nc4ccccc4nc32)cc1 the results were AI-2 QS modul 18.0, PDI turbidity -5.7, PvdQ acylase -18.6, Vif inh -5.5 and ERp5 inh 2.6.
